Measured values published in PubChem BioAssay (NCI).
The panel holds about 79,000 compounds, 15% with a hit somewhere; the sample as a whole holds those more often. The source made the active and inactive calls. Rule as the data show it: active = growth inhibition above about 70%; inactive = the rest.

Columns and labels:
[1] = NCI Yeast Anticancer Drug Screen. Data for the rad52 strain (AID 147);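 also: 0% = growth of vehicle-treated control cultures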; conditions: S. cerevisiae rad52 mutant growth inhibition, hits give high values
Method in brief: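 Vehicle-treated cultures served as the reference for growth inhibition of compound-exposed yeast bearing a DNA repair mutation.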

[2] = NCI Yeast Anticancer Drug Screen. Data for the wt1 strain (AID 149);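 also: 0% = growth of vehicle-treated wt1 cultures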; conditions: S. cerevisiae wt1 strain (SPY 50644) growth inhibition, hits give high values
Method in brief: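 wt1 strain grown with compound or vehicle; inhibition taken from the growth difference.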

[3] = NCI Yeast Anticancer Drug Screen. Data for the rad50EPP+ strain (AID 151);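 also: 0% = growth of vehicle-treated control cultures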; conditions: S. cerevisiae rad50 mutant strain, hits give high values
Method in brief: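 In this screen, rad50EPP+ yeast were exposed to compounds. Growth inhibition was scored against vehicle-treated controls.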

[4] = NCI Yeast Anticancer Drug Screen. Data for the mgt1 strain (AID 153); conditions: S. cerevisiae mgt1 mutant growth inhibition, hits give high values
Method in brief: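 mgt1 strain exposed; growth vs vehicle control recorded as inhibition.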

[5] = NCI Yeast Anticancer Drug Screen. Data for the rad50 strain (AID 155);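 also: 0% = growth of vehicle-only cultures of the same strain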; conditions: S. cerevisiae rad50 strain growth inhibition, hits give high values
Method in brief: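 DNA repair mutant yeast, compound exposure, growth read-out; inhibition is taken relative to vehicle.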

[6] = NCI Yeast Anticancer Drug Screen. Data for the mec2-1 strain (AID 157); conditions: S. cerevisiae mec2-1 strain, hits give high values
Method in brief: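 Vehicle-treated cultures served as reference for growth inhibition of compound-exposed mec2-1 yeast.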

[7] = NCI Yeast Anticancer Drug Screen. Data for the rad14 strain (AID 159);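 also: 0% = growth of vehicle-treated control cultures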; conditions: S. cerevisiae rad14 strain growth inhibition, hits give high values
Method in brief: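 DNA repair-defective yeast, compound-exposed; % growth inhibition derived by comparison with vehicle-treated controls.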

[8] = NCI Yeast Anticancer Drug Screen. Data for the sgs1 mgt1 strain (AID 161);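 also: 0% = growth of cultures given vehicle only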; conditions: S. cerevisiae sgs1 mgt1 strain, hits give high values
Method in brief: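 Test agents were incubated with a DNA-repair-mutant yeast strain. Growth was then read and compared against vehicle-treated controls.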

[9] = NCI Yeast Anticancer Drug Screen. Data for the CLN2oe strain (AID 163);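 also: 0% = growth of vehicle-only control cultures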; conditions: S. cerevisiae CLN2oe strain, hits give high values
Method in brief: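 Inhibition relative to vehicle-treated yeast is reported. Cells: strain with genetic alteration in cell-cycle control, grown with compound.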

[10] = NCI Yeast Anticancer Drug Screen. Data for the cln2 rad14 strain (AID 165);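 also: 0% = growth equal to vehicle treated cultures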; conditions: S. cerevisiae cln2 rad14 strain, hits give high values
Method in brief: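 Each compound was tested on cln2 rad14 yeast. Inhibition of growth was calculated against vehicle-exposed controls.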

[11] = NCI Yeast Anticancer Drug Screen. Data for the bub3 strain (AID 167); conditions: S. cerevisiae bub3 mutant strain, hits give high values
Method in brief: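 In this screen, a yeast mutant lacking normal mitotic checkpoint function is challenged with compound. Relative growth versus vehicle gives the inhibition value.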

[12] = NCI Yeast Anticancer Drug Screen. Data for the wt2 strain (AID 169);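 also: 0% = growth of vehicle-treated yeast cultures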; conditions: S. cerevisiae wt2 strain growth inhibition, hits give high values
Method in brief: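 Inhibition of yeast growth was determined after compound treatment, normalised to controls receiving only vehicle.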

[13] = NCI Yeast Anticancer Drug Screen. Data for the mlh1 strain (AID 171);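 also: 0% = growth of vehicle-treated control cultures of the same strain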; conditions: S. cerevisiae mlh1 strain growth inhibition, hits give high values
Method in brief: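 Vehicle-normalised growth inhibition of a repair- or checkpoint-altered yeast strain following compound treatment.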

[14] = NCI Yeast Anticancer Drug Screen. Data for the sgs1 strain (AID 173);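 also: 0% = growth of vehicle-only control cultures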; conditions: S. cerevisiae sgs1 mutant, hits give high values
Method in brief: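 Screen format: yeast with repair or checkpoint alterations, compound exposure, growth read relative to vehicle.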

[15] = NCI Yeast Anticancer Drug Screen. Data for the mlh1 rad18 strain (AID 175); conditions: S. cerevisiae mlh1 rad18 strain growth inhibition, hits give high values
Method in brief: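 Vehicle-treated cultures served as the reference for growth inhibition in a yeast strain carrying DNA damage repair alterations exposed to each compound.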

[16] = NCI Yeast Anticancer Drug Screen. Data for the rad18 strain (AID 177); conditions: S. cerevisiae rad18 mutant growth inhibition, hits give high values
Method in brief: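 Test articles were incubated with altered yeast defective in DNA damage repair. Results are given as inhibition of growth versus vehicle.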

[17] = at 5.0 µM (retest, dose inferred, filed as 0.5)
[18] = at 50.0 µM (retest, dose inferred, filed as 5.0)

Measured: growth inhibition

CCC/C(Cl)=N\OC(=O)Nc1ccc(Br)cc1
inactive: [1]; at 1.2 µM 58% | [1]; at 3.7 µM 69% | [2]; at 1.2 µM 13% | [2]; at 3.7 µM 14% | [2]; at 11.0 µM 58% | [3]; at 1.2 µM 26% | [3]; at 3.7 µM 31% | [3]; at 11.0 µM 56% | [4]; at 1.2 µM 9% | [4]; at 3.7 µM 16% | [5]; at 1.2 µM 32% | [5]; at 3.7 µM 40% | [5]; [17] 9% | [6]; at 1.2 µM 16% | [6]; at 3.7 µM 27% | [6]; [17] -16% | [7]; at 1.2 µM 32% | [7]; at 3.7 µM 33% | [8]; [17] 9% | [9]; at 1.2 µM 10% | [9]; at 3.7 µM 15% | [10]; [17] -22% | [11]; at 1.2 µM 1% | [11]; at 3.7 µM 17% | [11]; [17] -48% | [11]; at 11.0 µM 63% | [12]; at 1.2 µM 25% | [12]; at 3.7 µM 33% | [13]; at 1.2 µM 14% | [13]; at 3.7 µM 19% | [14]; at 1.2 µM 65% | [14]; at 3.7 µM 62% | [15]; [17] 61%
active: [1]; at 11.0 µM 94% | [1]; at 33.0 µM 98% | [1]; at 100.0 µM 98% | [2]; at 33.0 µM 97% | [2]; at 100.0 µM 98% | [3]; at 33.0 µM 77% | [3]; at 100.0 µM 81% | [4]; at 11.0 µM 82% | [4]; at 33.0 µM 98% | [4]; at 100.0 µM 99% | [5]; at 11.0 µM 86% | [5]; at 33.0 µM 97% | [5]; [18] 99% | [5]; at 50.0 µM 88.2% | [5]; at 100.0 µM 98% | [6]; at 11.0 µM 77% | [6]; at 33.0 µM 98% | [6]; [18] 99% | [6]; at 50.0 µM 92% | [6]; at 100.0 µM 99% | [7]; at 11.0 µM 90% | [7]; at 33.0 µM 98% | [7]; at 100.0 µM 99% | [8]; [18] 99% | [8]; at 50.0 µM 84% | [9]; at 11.0 µM 84% | [9]; at 33.0 µM 98% | [9]; at 100.0 µM 99% | [10]; [18] 99% | [10]; at 50.0 µM 89.8% | [11]; at 33.0 µM 94% | [11]; [18] 99% | [11]; at 50.0 µM 87.6% | [11]; at 100.0 µM 96% | [12]; at 11.0 µM 90% | [12]; at 33.0 µM 98% | [12]; at 100.0 µM 99% | [13]; at 11.0 µM 76% | [13]; at 33.0 µM 97% | [13]; at 100.0 µM 98% | [14]; at 11.0 µM 94% | [14]; at 33.0 µM 98% | [14]; at 100.0 µM 98% | [15]; [18] 99% | [15]; at 50.0 µM 83.8% | [16]; at 1.2 µM 71% | [16]; at 3.7 µM 77% | [16]; at 11.0 µM 93% | [16]; at 33.0 µM 97% | [16]; at 100.0 µM 98%
